Assay outcomes (PubChem)
Compounds with a hit are over-represented: about 5.2% of the library has one in this group of screens.
Tau ThT inhib: blocks human tau fibril formation measured by thioflavin T; P10636; recombinant tau K18 P301L, heparin-induced fibrillization, ThT fluorescence; Potency, µM (top dose mostly 57.4 µM), without a hit: at the top dose activity, negative = inhibition, hits mostly inhibitors; 270,000 tested, 2.1% active; further: potency means the concentration at half of the fitted maximal effect; nearly all actives have a fitted effect of over 55% in size
Target sequence (P10636 561-689 P618L limits assumed): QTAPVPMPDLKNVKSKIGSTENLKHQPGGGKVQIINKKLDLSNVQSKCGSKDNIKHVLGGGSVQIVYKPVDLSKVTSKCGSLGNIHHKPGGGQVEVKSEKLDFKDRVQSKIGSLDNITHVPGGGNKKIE
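Recombinant human tau K18 fragment […] carrying P301L, 15 uM unlabeled plus 0.24 uM Alexa 594-labeled, was fibrillized with 20 uM heparin in 100 mM sodium acetate pH 7 for 6 hr at 37 C; 30 uM ThT fluorescence read after 1 hr.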
Coupling enz: inhibits coupling enzyme system, counter-screen for aldolase hits. coupling enzyme system counterscreen, AmpLite Red fluorescence. activity change, negative = inhibition, % at 58.2 µM, hits read low. 290,000 tested, 0.67% active. AID 2472; in the data active means activity change below about -30%
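Compounds tested against the coupling enzymes alone at 57.5 uM final; readout was AmpLite Red fluorescence (525/598 nm) after 20 min at RT.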
Tau fluor counter: counter-screen for tau fibril formation inhibitors. tau K18 P301L (four-repeat tau fragment) Alexa594 fluorescence, heparin fibrillization. Potency, µM (doses to about 57.7 µM), inactives show top-dose activity change, negative = decrease. 280,000 tested, 0.93% active; further: potency means the concentration at half of the fitted maximal effect; nearly all actives have a fitted effect of over 55% in size
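Human K18 P301L tau (15 uM unlabeled plus 0.24 uM Alexa 594-labeled, final) in 100 mM sodium acetate pH 7 was mixed with compound and 20 uM heparin and incubated 6 hr at 37 C.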
Tau FP inhib: blocks human tau fibril formation measured by polarization | 280,000 tested, 0.39% active | K18 P301L tau heparin fibrillization, Alexa594 FP, 6 h | Potency, µM (highest dose often 57.7 µM), inactives show top-dose activity, negative = inhibition, hits mostly inhibitors | P10636 | AID 1468; further: potency means the concentration at half of the fitted maximal effect; nearly all actives have a fitted effect of over 55% in size
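Quantitative HTS format: compounds meet 15 uM recombinant K18 P301L tau and Alexa 594-tau tracer in 100 mM sodium acetate pH 7; 20 uM heparin triggers fibrillization at 37 C over 6 hr; FP gives the signal.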
Sfp PPTase inh: inhibitors of Bacillus subtilis Sfp phosphopantetheinyl transferase. Q9F4F7. Biochemical Sfp PPTase activity, qHTS. Potency, µM, inactives show largest response in the series, negative = inhibition, actives largely listed as inhibitors. 310,000 tested, 3.5% active;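 further: the enzyme is Sfp with the accession as filed and its product quenches rhodamine fluorescence; potency means the concentration at half of the fitted maximal effect; 0% = enzyme reaction without inhibitor and -100% = no enzyme wells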
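With Hepes-Na pH 7.6 buffer containing 10 mM MgCl2, Sfp (15 nM) modified BHQ-2-YbbR (12.5 uM) using rhodamine-CoA (5 uM). Two reads 30 minutes apart at 525/598 nm yielded each well's rate.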
* hit, by the source's call; [ ] = dose if it differs, or a comment. Unless noted, the call rests on the fitted dose curve; in most records, active means well fitted curve in the direction sought with a large enough effect; inconclusive means small, poorly fitted or top-dose-only effect, or another doubt; inactive means no such curve, though single readings can be large; an effect the other way counts as inactive or inconclusive. Unless noted, on the % scale 0 is the no-effect control and ±100 the full control effect.

`Cc1cc(/C=N/Nc2ccc([N+](=O)[O-])cn2)c(C)n1-c1ccc(C(=O)O)cc1` gave Tau ThT inhib 4.5µM*, Coupling enz -7, Tau fluor counter inconclusive, Tau FP inhib inconclusive and Sfp PPTase inh 56µM*.
Screening Cc1ccc(CSc2ccc(-c3ccco3)nn2)cc1 returned Tau ThT inhib inconclusive, Coupling enz 1, Tau fluor counter -14%, Tau FP inhib -4% and Sfp PPTase inh 28µM*.
Screening CSCC[C@H](NC(=O)[C@H](CC(C)C)NC(=O)[C@H](Cc1c[nH]c2ccccc12)NC(=O)[C@H](CCC(N)=O)NC(=O)[C@@H](NC(=O)[C@H](Cc1ccccc1)NC(=O)[C@H](CC(=O)O)NC(=O)[C@H](CCC(N)=O)NC(=O)[C@H](C)NC(=O)[C@H](CCCNC(=N)N)NC(=O)[C@H](CCCNC(=N)N)NC(=O)[C@H](CO)NC(=O)[C@H](CC(=O)O)NC(=O)[C@H](CC(C)C)NC(=O)[C@H](Cc1ccc(O)cc1)NC(=O)[C@H](CCCCN)NC(=O)[C@H](CO)NC(=O)[C@H](Cc1ccc(O)cc1)NC(=O)[C@H](CC(=O)O)NC(=O)[C@H](CO)NC(=O)[C@@H](NC(=O)[C@H](Cc1ccccc1)NC(=O)[C@@H](NC(=O)CNC(=O)[C@H](CCC(N)=O)NC(=O)[C@H](CO)NC(=O)[C@@H](N)Cc1cnc[nH]1)[C@@H](C)O)[C@@H](C)O)C(C)C)C(=O)N[C@@H](CC(N)=O)C(=O)N[C@H](C(=O)O)[C@@H](C)O returned Coupling enz 3 and Sfp PPTase inh 8%.
Screening S=C(Nc1ccc2nc(-c3ccccn3)c(-c3ccccn3)nc2c1)N1CCCCC1 returned Tau ThT inhib 4%, Coupling enz -2, Tau fluor counter 7%[2.34 µM], Tau FP inhib 7%[2.34 µM] and Sfp PPTase inh 0%.
CC(C)=Cc1oc2ccc([N+](=O)[O-])cc2c1N1CCOCC1 was read as Tau ThT inhib 3%, Coupling enz 0, Tau fluor counter -5%[2.34 µM], Tau FP inhib -4%[2.34 µM] and Sfp PPTase inh -7%.
Screening O=C(CSCc1ccc(Cl)cc1)N/N=C/c1ccccc1 returned Tau ThT inhib -11%, Coupling enz -37*, Tau fluor counter inconclusive, Tau FP inhib -9% and Sfp PPTase inh -7%.
Screening CCOC(=O)c1ccc(CN(Cc2ccc(Cl)cc2Cl)S(=O)(=O)c2ccc(F)c(C)c2)cc1 returned Tau ThT inhib 10%, Tau fluor counter 0% and Tau FP inhib 0%.
For Cc1[nH]n(-c2ccccc2)c(=O)c1N=Nc1ccccc1 the results were Tau ThT inhib inconclusive, Coupling enz 0, Tau fluor counter -6%, Tau FP inhib 2% and Sfp PPTase inh 16%.
`CCOC(=O)CSc1nc(-c2ccccc2)ns1` gave Tau ThT inhib -3%, Coupling enz 4, Tau fluor counter 2%, Tau FP inhib 3% and Sfp PPTase inh 16µM*.
For COc1ccc(-c2cn3c4c(sc3n2)CCCC4)cc1 the results were Tau ThT inhib inconclusive, Coupling enz -18, Tau fluor counter -29%, Tau FP inhib 13% and Sfp PPTase inh 79µM*.
For Cc1cc(N=Nc2ccc(C)c(N=Nc3cc(C)c(N)cc3N)c2)c(N)cc1N the results were Tau ThT inhib 4µM*, Coupling enz -21, Tau fluor counter 16µM*[quencher], Tau FP inhib -4% and Sfp PPTase inh inconclusive.
`CN1CCN(S(=O)(=O)c2ccc(NC(=O)Nc3cccc(Cl)c3)cc2)CC1` gave Tau ThT inhib inconclusive, Coupling enz -1, Tau fluor counter inconclusive, Tau FP inhib 18µM* and Sfp PPTase inh -26%.
COCCCNC(=S)NNC(=S)Nc1cccc(Cl)c1 was read as Tau ThT inhib inconclusive, Coupling enz -1, Tau fluor counter inconclusive, Tau FP inhib 17% and Sfp PPTase inh 22µM*.
`O=C(N/N=C/c1ccc(-c2cccc([N+](=O)[O-])c2)o1)c1ccc([N+](=O)[O-])cc1` gave Tau ThT inhib 5.6µM*, Coupling enz -3, Tau fluor counter inconclusive, Tau FP inhib 10% and Sfp PPTase inh 2%.
COc1cc(/C=C2/SC(=NCc3ccccc3)N(Cc3ccccc3)C2=O)ccc1O was read as Tau ThT inhib inconclusive, Coupling enz 1, Tau fluor counter 10µM*[quencher], Tau FP inhib -3% and Sfp PPTase inh 6%.
For COc1ccc(CNc2nc(-c3ccccc3OC)nc3ccccc23)c(OC)c1 the results were Tau ThT inhib inconclusive, Coupling enz 0, Tau fluor counter -30%, Tau FP inhib inconclusive and Sfp PPTase inh inconclusive.
For O=C(Nc1ccccc1C(=O)N/N=C/c1ccc(F)cc1)c1ccccc1Br the results were Tau ThT inhib -5%, Coupling enz -33*, Tau fluor counter inconclusive, Tau FP inhib inconclusive and Sfp PPTase inh 2%.
Screening O=C(O)c1cc(S(=O)(=O)N2CCOCC2)ccc1N1CCCCC1 returned Tau ThT inhib -4%, Coupling enz 3, Tau fluor counter -6%, Tau FP inhib 2% and Sfp PPTase inh 26%.
`COc1ccc(C=O)c(OC)c1` gave Tau ThT inhib -3%, Coupling enz 4, Tau fluor counter 10%, Tau FP inhib -5% and Sfp PPTase inh 9%.
For O=C(O)c1cc(-c2ccco2)nn1-c1cccc(Cl)c1 the results were Tau ThT inhib -2%, Coupling enz 2, Tau fluor counter -3%, Tau FP inhib -9% and Sfp PPTase inh 20µM*.
For O=C(NN1C(=O)c2ccccc2NC1c1ccc([N+](=O)[O-])o1)c1ccc([N+](=O)[O-])cc1 (stereo not given) the results were Tau ThT inhib 3.2µM*, Coupling enz -8, Tau fluor counter inconclusive, Tau FP inhib inconclusive and Sfp PPTase inh 16%.
Screening CC[C@H](C)[C@H](NC(=O)CNC(=O)[C@@H](NC(=O)[C@@H](NC(=O)[C@H](Cc1ccc(O)cc1)NC(=O)[C@H](CC(C)C)NC(=O)[C@H](C)NC(=O)[C@H](CCC(N)=O)NC(=O)CNC(=O)[C@@H]1CCCN1C(=O)CNC(=O)[C@H](Cc1ccccc1)NC(=O)[C@H](Cc1cnc[nH]1)NC(=O)[C@@H](NC(=O)CNC(=O)[C@H](CCCNC(=N)N)NC(=O)[C@H](CCCNC(=N)N)NC(=O)[C@@H](NC(=O)[C@H](CC(N)=O)NC(=O)[C@@H](N)CS)[C@@H](C)O)[C@@H](C)CC)[C@@H](C)O)[C@@H](C)O)C(=O)O returned Coupling enz 1 and Sfp PPTase inh -15%.
For O=C1c2ccccc2NC2(CCCCC2)N1c1ccc(O)cc1 the results were Tau ThT inhib -3%, Coupling enz 2, Tau fluor counter 1%, Tau FP inhib -3% and Sfp PPTase inh 17%.
For C=C[C@@]1(C)C[C@H](OC(=O)CSC(C)(C)CNC(=O)[C@@H](N)C(C)C)[C@@]2(C)C(C)CC[C@@]3(CCC(=O)[C@@H]32)[C@H](C)[C@H]1O (stereo not given in full) the results were Sfp PPTase inh -10%.
`COc1ccc(N2CCC(CNC(=O)Nc3ccc(C)c(C)c3)C2)cc1` (stereo not given) gave Tau ThT inhib inconclusive, Coupling enz -13, Tau fluor counter inconclusive, Tau FP inhib 9% and Sfp PPTase inh -19%.
Screening CCOc1cc(C(c2c(C)[nH][nH]c2=O)c2c(C)[nH][nH]c2=O)cc([N+](=O)[O-])c1O returned Coupling enz -8 and Sfp PPTase inh -4%.
CCOc1ccc(C(=O)N/N=C(/C)C2C(=O)c3ccccc3C2=O)cc1 was read as Tau ThT inhib 1.8µM*, Coupling enz 0, Tau fluor counter -20%, Tau FP inhib 1% and Sfp PPTase inh 7%.
Screening Cc1ccc(C2=N/C(=C/N3CCOCC3)C(=O)O2)cc1 returned Tau ThT inhib -3%, Coupling enz -1, Tau fluor counter -1%, Tau FP inhib 5% and Sfp PPTase inh 8%.
`CC1=NN(c2nc(-c3ccc(F)cc3)cs2)C(=O)C1` gave Tau ThT inhib inconclusive, Coupling enz 1, Tau fluor counter -25%, Tau FP inhib 11% and Sfp PPTase inh 21%.
For Cc1cccc(-c2noc(-c3cc(C(C)C)[nH]n3)n2)c1 the results were Tau ThT inhib inconclusive, Tau fluor counter inconclusive and Tau FP inhib -1%.
For Nc1nc(-c2cccs2)c(-c2cccs2)s1 the results were Coupling enz 1 and Sfp PPTase inh 5%.
